From PubChem BioAssay AID1224904 (Broad Institute, 2016) come the findings set out here.

This assay can be described thus: inhibitors of DUX4-driven ZSCAN4 reporter expression, primary screen, 293T cells, Gaussia and Italica luciferase (AID 1224904).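 As to activity change, negative = inhibition: 0% = median of neutral control wells and -100% = median of positive control wells.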 The settings on record: 293T-iDUX4 ZSCAN4-Gaussia luciferase reporter, 24 h, stronger effect = lower value, concentration not given here; for Gaussia minus Italica difference: measured here: selective DUX4 reporter inhibition.
The mark [1] stands for this setting: measured here: Italica tet-on control reporter.

SMILES strings stand for the structures. Hit rate of the full screen: of about 37,000 compounds, about 290 (0.78%) were called active. Another 10% or so got no clear call; they are omitted.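 The calls were made as follows: active = mean inhibition of at least 10% in the main channel, exceeding the control channel by a set limit; inconclusive = inhibition of 10% or more but channel gap under a set limit; inactive = mean inhibition below 10%.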 The entries come from a sample that favours actives as a whole.

Consider `CCCNC(=O)N(C)C[C@@H]1Oc2ncc(C#CCc3ccccc3)cc2C(=O)N([C@@H](C)CO)C[C@H]1C`, for which the activity change, negative = inhibition is 5.53% (inactive) and the Gaussia minus Italica difference is 1.6%. Moreover, the activity change, negative = inhibition under setting [1] is 3.94%.

`CN1c2ccc(Br)cc2[C@@H]2[C@@H](CCN2C(=O)Cc2ccccc2)[C@@H]1CO`: the activity change, negative = inhibition was 6.02% (inactive) and the Gaussia minus Italica difference was 2.29%. In addition, the activity change, negative = inhibition under setting [1] stood at 3.73%.

In the case of `COc1cccc(C(=O)Nc2ccc3c(c2)C(=O)N(C)[C@H]2CC[C@@H](CC(=O)N[C@H](C)c4ccccc4)O[C@H]2CO3)c1`, the activity change, negative = inhibition is -1.13% (inactive) and the Gaussia minus Italica difference is -1.51%. Also, the activity change, negative = inhibition under setting [1] is 0.375%.

`CCCNC(=O)N1C[C@@H](C)[C@@H](OC)CN(C)C(=O)c2ccc(NC(=O)C3CCC3)cc2OC[C@@H]1C`: the activity change, negative = inhibition was -2.74% (inactive) and the Gaussia minus Italica difference was -0.535%. Besides, the activity change, negative = inhibition under setting [1] is -2.2%.

On to `CCCNC(=O)N1C[C@@H]2[C@H](c3ccccc31)[C@@H](CO)N2C(=O)NC(C)C`, for which the activity change, negative = inhibition is -3.62% (inactive) and the Gaussia minus Italica difference is -3.78%. The activity change, negative = inhibition under setting [1] is 0.166%.

Take `CCC(=O)N1CC2(C1)[C@@H](c1ccc(C3=CCCC3)cc1)[C@@H](CO)N2C(=O)COC`: the activity change, negative = inhibition was 2.59% (inactive) and the Gaussia minus Italica difference was -0.983%. The activity change, negative = inhibition under setting [1] was found to be 3.57%.

For the compound `COc1ccc(S(=O)(=O)N2CCCCN3[C@H](CO)[C@@H](c4ccc(C#CC(C)C)cc4)[C@H]3C2)cc1`, the activity change, negative = inhibition was -31.7% (active) and the Gaussia minus Italica difference was -28%. Further, the activity change, negative = inhibition under setting [1] was -3.69%.

In the case of `CCNC(=O)[C@H]1[C@H](CO)[C@H]2Cn3c(ccc(-c4ccc(OC)cc4)c3=O)[C@H]2N1Cc1ccccc1`, the activity change, negative = inhibition is -4.11% (inactive) and the Gaussia minus Italica difference stood at 0.354%. Under setting [1], the activity change, negative = inhibition came out at -4.47%.

As to `O=C(Cc1ccncc1)N1C[C@@H]2N[C@H](C1)C2c1ccc(-c2ccc(F)cc2)cc1` (some centres undefined), the activity change, negative = inhibition is -3.63% (inactive) and the Gaussia minus Italica difference was -4.98%. Further, the activity change, negative = inhibition under setting [1] was 1.35%.

For the compound `O=C(C[C@@H]1CC[C@@H]2[C@H](COC[C@H](O)CN2C(=O)c2cccnc2)O1)NC1Cc2ccccc2C1`, the activity change, negative = inhibition is 3.73% (inactive) and the Gaussia minus Italica difference is 7.39%. Further, under setting [1], the activity change, negative = inhibition is -3.66%.

As for `CCCC#Cc1ccc([C@@H]2[C@@H](C#N)N(C(=O)C3CCC3)[C@H]2CO)cc1`, the activity change, negative = inhibition was 0.61% (inactive) and the Gaussia minus Italica difference was -1.01%. Besides, the activity change, negative = inhibition under setting [1] worked out at 1.62%.

As for `CC=Cc1ccc2n(c1=O)C[C@@H]1[C@@H](CO)[C@H](C(=O)N(C)C)N(CC3CCOCC3)[C@H]21` (mixture of isomers), the activity change, negative = inhibition is 3.1% (inactive) and the Gaussia minus Italica difference is -3.17%. Also, the activity change, negative = inhibition under setting [1] came to 6.26%.

With `N#C[C@@H]1[C@@H](c2ccc(-c3ccccc3F)cc2)[C@@H](CO)N1C(=O)C1CC1`, the activity change, negative = inhibition is -3.2% (inactive) and the Gaussia minus Italica difference came to -2.29%. Also, under setting [1], the activity change, negative = inhibition was -0.917%.

In the case of `CCC(=O)N1C[C@@H](O)COC[C@H]2O[C@H](CC(=O)NCC3CCCCC3)CC[C@@H]21`, the activity change, negative = inhibition is 1.84% (inactive) and the Gaussia minus Italica difference is 1.57%. In addition, under setting [1], the activity change, negative = inhibition was determined as 0.272%.

On to `CN1CCN(C(=O)C[C@@H]2CC[C@@H]3[C@H](COC[C@H](O)CN3CC3CCOCC3)O2)CC1`, for which the activity change, negative = inhibition was 7.66% (inactive) and the Gaussia minus Italica difference was -3.98%. For the same compound, under setting [1], the activity change, negative = inhibition stood at 11.6%.

Take `C[C@@H]1CC=CC[C@H](c2ccc(F)cc2)NC(=O)[C@@H](Cc2ccccc2)N(C)C(=O)c2ccccc2O1` (mixture of isomers): the activity change, negative = inhibition is -2.82% (inactive) and the Gaussia minus Italica difference is -0.938%. Also, the activity change, negative = inhibition under setting [1] is -1.88%.

As for `COc1ccc2c3c(n(C)c2c1)[C@@H](CO)N(C(=O)C1CC1)CC31CN(C(=O)C2CCOCC2)C1`, the activity change, negative = inhibition was 9.17% (inactive) and the Gaussia minus Italica difference was 7.12%. The activity change, negative = inhibition under setting [1] worked out at 2.05%.

Regarding `COCC(=O)N1[C@@H](CO)[C@H](c2ccccc2)C12CN(C(=O)NC1CCCCC1)C2`, the activity change, negative = inhibition was 12.7% (inactive) and the Gaussia minus Italica difference turned out to be 8.54%. Moreover, the activity change, negative = inhibition under setting [1] came to 4.2%.

As for `CCCNC(=O)N1C[C@@H](O)COC[C@@H]2O[C@H](CC(=O)N3CCN(C)CC3)CC[C@H]21`, the activity change, negative = inhibition was 1.94% (inactive) and the Gaussia minus Italica difference was 1.17%. Moreover, under setting [1], the activity change, negative = inhibition came out at 0.769%.

For `CC(C)[C@@H]1COCc2cn(nn2)CC[C@@H](C)C(=O)N1`, the activity change, negative = inhibition is -4.81% (inactive) and the Gaussia minus Italica difference is -4.34%. Under setting [1], the activity change, negative = inhibition turned out to be -0.475%.

As to `O=C(CC1CC1)Nc1ccc2c(c1)[C@@H]1C[C@@H](CC(=O)NC3CCCCC3)O[C@H](CO)[C@@H]1O2`, the activity change, negative = inhibition was 5.02% (inactive) and the Gaussia minus Italica difference was -0.425%. For the same compound, under setting [1], the activity change, negative = inhibition came to 5.44%.

For the compound `CCCN1C[C@@H](C)[C@@H](OC)CN(C)C(=O)c2cc(NC(=O)Nc3cccc(F)c3)ccc2OC[C@@H]1C`, the activity change, negative = inhibition was -9.36% (inactive) and the Gaussia minus Italica difference amounted to -3.7%. The activity change, negative = inhibition under setting [1] is -5.66%.

`CC(C)NC(=O)Nc1ccc2c(c1)C(=O)N(C)[C@H]1CC[C@H](CC(=O)NCc3ccc(F)cc3)O[C@H]1CO2`: the activity change, negative = inhibition was -1.78% (inactive) and the Gaussia minus Italica difference was -0.872%. The activity change, negative = inhibition under setting [1] came to -0.912%.

Regarding `COc1ccccc1-c1ccc2n(c1=O)C[C@@H]1[C@@H](CO)[C@H](C(=O)NCc3ccccc3Cl)N[C@H]21`, the activity change, negative = inhibition is -0.143% (inactive) and the Gaussia minus Italica difference is 7.37%. The activity change, negative = inhibition under setting [1] was determined as -7.51%.

As for `CCC(=O)N1CC2(C1)[C@@H](c1ccc(-c3ccc(C#N)cc3)cc1)[C@H](CO)N2C(C)=O`, the activity change, negative = inhibition was 10.1% (inactive) and the Gaussia minus Italica difference is 11.4%. For the same compound, the activity change, negative = inhibition under setting [1] was determined as -1.24%.

With `COCC(=O)Nc1ccc2c(c1)OC[C@@H](C)N(C(=O)CC1CC1)C[C@@H](C)[C@@H](OC)CN(C)C2=O`, the activity change, negative = inhibition was -1.74% (inactive) and the Gaussia minus Italica difference worked out at -1.65%. The activity change, negative = inhibition under setting [1] was -0.0881%.

On to `CO[C@@H](CN(C)C(=O)Nc1ccc(F)cc1)[C@H](C)CN(Cc1ccccc1Cl)[C@@H](C)CO`, for which the activity change, negative = inhibition was 1.39% (inactive) and the Gaussia minus Italica difference is 2.69%. Further, the activity change, negative = inhibition under setting [1] amounted to -1.3%.

Consider `C[C@@H](O)C#Cc1ccc([C@@H]2[C@H](CO)N3CCCCN(S(=O)(=O)c4ccccc4)C[C@@H]23)cc1`, for which the activity change, negative = inhibition is 10.1% (inactive) and the Gaussia minus Italica difference was found to be 13.3%. Further, under setting [1], the activity change, negative = inhibition was found to be -3.26%.
